Bioassay records: PubChem BioAssay, National Center for Advancing Translational Sciences (NCATS)
TRHR agonist: agonists of human TRH receptor; TRHR cells, calcium flux fluo-8, FDSS agonist mode; activation, % at 2 µM; P34981; AID 493084; hit rate 0.18% among 360,000
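Agonist-mode FDSS calcium read (Ex 480/Em 530, 1 s cycles) in 1536-well TRHR cells with fluo-8 dye, after 10-cycle baseline and 23 nL compound addition; TRH at EC20 (10 nM final) added afterwards for the enhancer phase.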
D1 agonist: human D1 receptor agonism; HEK293 T-REx D1 cells, calcium flux, agonist mode; activation, % at 2 µM; hit rate 1% among 360,000; AID 504660
Target sequence (P21728 whole entry, looked up): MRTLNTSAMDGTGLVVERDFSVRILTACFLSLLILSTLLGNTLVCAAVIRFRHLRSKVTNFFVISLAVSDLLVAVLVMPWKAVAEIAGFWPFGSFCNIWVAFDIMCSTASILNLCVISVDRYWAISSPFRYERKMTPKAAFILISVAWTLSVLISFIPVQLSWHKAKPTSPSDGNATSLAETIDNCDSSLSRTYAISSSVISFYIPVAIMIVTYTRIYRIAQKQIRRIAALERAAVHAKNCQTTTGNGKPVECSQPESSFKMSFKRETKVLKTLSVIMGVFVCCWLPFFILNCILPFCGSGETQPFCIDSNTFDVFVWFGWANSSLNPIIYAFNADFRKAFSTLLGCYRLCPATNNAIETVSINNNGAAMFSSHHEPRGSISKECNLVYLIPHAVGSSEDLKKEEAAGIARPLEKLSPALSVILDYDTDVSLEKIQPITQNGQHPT
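Tetracycline-induced HEK293 TREx D1 cells, force-coupled to calcium signalling, were dye-loaded with a no-wash calcium kit. Compound was pin-added after a 10 s baseline. Fluorescence was read kinetically at 1 cycle/s for 180 s, with calcium rises flagged as agonism.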
TRHR enhancer: TRH receptor (human) allosteric enhancement. P34981. TRHR cells, fluo-8 calcium fluorescence, EC20 TRH enhancement. enhancement, % at 2 µM. hit rate 0.66% among 360,000. AID 493056; in the data active = enhancement above about 30%
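Enhancer read-out: after compound pinning and an initial kinetic agonist-mode read, an EC20 of TRH (10 nM final) was injected and fluo-8 calcium signal (Ex 480/Em 530) followed at 1 s/cycle for 100 cycles in TRHR-expressing cells.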
D1 antagonist: antagonists of human D1 dopamine receptor. P21728. HEK293 TREx D1 cells, calcium flux, dopamine EC80; hits give low values. activity change, negative = inhibition, % at 10 µM. hit rate 3.2% among 360,000; in the data active = activity change below about -30%
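Calcium flux readout: force-coupled, inducible Hek293 Trex D1 line, cells induced overnight at 30 C with tetracycline, dye-loaded 30–90 min at RT. Antagonism scored against EC80 dopamine challenge given 180 s after compound.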
D1 PAM: human D1 dopamine receptor positive modulation; P21728; hit rate 0.036% among 360,000; potentiation, % at 10 µM; HEK293 TREx D1 cells, calcium flux, dopamine EC20 potentiation; in the data active = potentiation above about 30%
A number is an active result. Only some compounds are listed: those with a hit (about 4.7% of all), similar ones and a draw of the others. Cut-off read from the data, not from the text of the source, unless noted: active = activation above about 30%; inactive = the rest.

For CC(=O)NC(Cc1cccc(C)c1)C(=O)NC1CCN(S(=O)(=O)c2ccccc2)CC1 (stereo not given) the results were TRHR agonist inactive, D1 agonist inactive, TRHR enhancer inactive, D1 antagonist -36 and D1 PAM inactive.
For COc1ccccc1CNC(=O)C1CCCN(S(=O)(=O)c2cccs2)C1 (stereo not given) the results were TRHR agonist inactive, D1 agonist inactive, TRHR enhancer 40.3, D1 antagonist inactive and D1 PAM inactive.
`COc1ccc(CNC(=O)CCNS(=O)(=O)c2ccc(NC(C)=O)cc2)cc1OC` gave TRHR agonist inactive, D1 agonist inactive, TRHR enhancer inactive, D1 antagonist inactive and D1 PAM inactive.
For Cc1cc(C)cc(NC(=O)CCc2nnc3n(C)c(=O)c4sccc4n23)c1 the results were TRHR agonist inactive, D1 agonist inactive, TRHR enhancer inactive, D1 antagonist -46 and D1 PAM inactive.
For COc1ccc(Br)cc1CNC(=O)C1CCCN(S(=O)(=O)N2CC(C)CC(C)C2)C1 (stereo not given) the results were TRHR agonist inactive, D1 agonist inactive, TRHR enhancer inactive, D1 antagonist -32.6 and D1 PAM inactive.
`Cc1ccc(NC(=O)NNC(=O)c2cc3ccccc3cc2O)cc1` gave TRHR agonist inactive, D1 agonist inactive, TRHR enhancer inactive, D1 antagonist inactive and D1 PAM inactive.
Cc1cccc(OCC(=O)Nc2cccc(OCc3cc(=O)n4cccc(C)c4n3)c2)c1 was read as TRHR agonist inactive, D1 agonist inactive, TRHR enhancer inactive, D1 antagonist inactive and D1 PAM inactive.
O=c1[nH]c(SCc2ccccc2F)nc2ccccc12 was read as TRHR agonist inactive, D1 agonist inactive, TRHR enhancer inactive, D1 antagonist inactive and D1 PAM inactive.
CC(NC(=O)Nc1ccc([N+](=O)[O-])cc1)C(c1cccs1)N1CCCC1 (stereo not given) was read as TRHR agonist inactive, D1 agonist 175, TRHR enhancer inactive, D1 antagonist inactive and D1 PAM inactive.
For O=C(CCCN1C(=O)c2cccnc2C1=O)Nc1ccc(Br)cc1 the results were TRHR agonist inactive, D1 agonist inactive, TRHR enhancer inactive, D1 antagonist -55.2 and D1 PAM inactive.
CC(C)C(=O)Nc1c(C(=O)N2CCN(c3ncccn3)CC2)oc2ccccc12 was read as TRHR agonist inactive, D1 agonist inactive, TRHR enhancer inactive, D1 antagonist -33.6 and D1 PAM inactive.
For CCOc1ccccc1NC(=O)c1sc2nc3n(c(=O)c2c1C)CCCCC3 the results were TRHR agonist inactive, D1 agonist inactive, TRHR enhancer inactive, D1 antagonist inactive and D1 PAM inactive.
`COc1ccc(/C=C/C(=O)OCC(=O)c2ccc(S(=O)(=O)N3CCCCC3)cc2)cc1OC` gave TRHR agonist inactive, D1 agonist inactive, TRHR enhancer inactive, D1 antagonist -55 and D1 PAM inactive.
Screening CCc1ccc(-n2c(Cc3ccccc3)nnc2SCc2nc(-c3cccs3)no2)cc1 returned TRHR agonist inactive, D1 agonist 84, TRHR enhancer inactive, D1 antagonist -37 and D1 PAM inactive.
`O=C(CS(=O)(=O)Nc1ccc(F)cc1Cl)Nc1ccc(F)cc1Cl` gave TRHR agonist inactive, D1 agonist inactive, TRHR enhancer inactive, D1 antagonist inactive and D1 PAM inactive.
For COc1ccccc1NS(=O)(=O)c1cc(NC(=S)NCCN2CCOCC2)ccc1N1CCOCC1 the results were TRHR agonist inactive, D1 agonist inactive, TRHR enhancer inactive, D1 antagonist -34 and D1 PAM inactive.
COc1ccccc1N1CCN(C(=O)c2cc(-c3ccc(F)cc3)on2)CC1 was read as TRHR agonist inactive, D1 agonist inactive, TRHR enhancer inactive, D1 antagonist inactive and D1 PAM inactive.
CCOc1ccc(NC(=O)CN(C)S(=O)(=O)c2ccc3c(c2)c(=O)n(C)c(=O)n3C)cc1 was read as TRHR agonist inactive, D1 agonist inactive, TRHR enhancer inactive, D1 antagonist inactive and D1 PAM inactive.
CCCCN(C(=O)COC(=O)c1ccc(C=O)cc1)c1c(N)n(CCC)c(=O)[nH]c1=O was read as TRHR agonist inactive, D1 agonist inactive, TRHR enhancer inactive, D1 antagonist inactive and D1 PAM inactive.
Screening COc1ccc(-c2noc(-c3ccc(N4CCCC4)c([N+](=O)[O-])c3)n2)cc1OC returned TRHR agonist inactive, D1 agonist inactive, TRHR enhancer inactive, D1 antagonist -38 and D1 PAM inactive.
For Cc1ccccc1Nc1c(-c2ccc(N3CCOCC3)cc2)nc2ccccn12 the results were TRHR agonist inactive, D1 agonist inactive, TRHR enhancer inactive, D1 antagonist inactive and D1 PAM inactive.
Screening CC[C@H]1c2[nH]c3ccccc3c2C[C@@H]2C(=O)N(c3ccc(F)cc3)C(=O)N21 returned TRHR agonist inactive, D1 agonist inactive, TRHR enhancer inactive, D1 antagonist inactive and D1 PAM inactive.
For COc1cccc(C(c2ccccc2)N2C3CCC2CN(S(=O)(=O)c2ccc(F)cc2)CC3)c1 (stereo not given) the results were TRHR agonist inactive, D1 agonist 61.9, TRHR enhancer inactive, D1 antagonist inactive and D1 PAM inactive.
CC(=O)Nc1ccc(NC(=O)c2cc([N+](=O)[O-])cc([N+](=O)[O-])c2)cc1 was read as TRHR agonist inactive, D1 agonist inactive, TRHR enhancer 38, D1 antagonist inactive and D1 PAM inactive.
O=C(NCCc1ccc(F)cc1)Nc1ccc([N+](=O)[O-])cc1 was read as TRHR agonist inactive, D1 agonist inactive, TRHR enhancer inactive, D1 antagonist -48.7 and D1 PAM inactive.
For COc1ccc(OC)c(/C=N/N(CCC#N)C2=NS(=O)(=O)c3ccccc32)c1 the results were TRHR agonist inactive, D1 agonist inactive, TRHR enhancer inactive, D1 antagonist inactive and D1 PAM inactive.
Screening Cc1ccc(C(=O)NCCc2ccncc2)cc1 returned TRHR agonist inactive, D1 agonist inactive, TRHR enhancer inactive, D1 antagonist -36 and D1 PAM inactive.
For CCOc1cc2sc(N3CCC(C(=O)Nc4ccccc4C(=O)OC)CC3)nc2cc1Br the results were TRHR agonist inactive, D1 agonist inactive, TRHR enhancer inactive, D1 antagonist inactive and D1 PAM inactive.
Screening COc1cc(N2CCCC2)c(OC)cc1/C=c1/sc2nc3ccccc3n2c1=O returned TRHR agonist inactive, D1 agonist 47, TRHR enhancer inactive, D1 antagonist inactive and D1 PAM inactive.
For Cc1ccc2nc(SCc3nnc(-c4ccccc4)o3)[nH]c2c1 the results were TRHR agonist inactive, D1 agonist inactive, TRHR enhancer inactive, D1 antagonist inactive and D1 PAM inactive.
For CC(C)CN(CC(C)C)CC(O)Cn1cc(/C=C/C(=O)c2ccccc2)c2ccccc21 (stereo not given) the results were TRHR agonist inactive, D1 agonist inactive, TRHR enhancer inactive, D1 antagonist inactive and D1 PAM inactive.
For C=CCN1C(=O)/C(=C/c2ccc(OC(C)=O)c(OCC)c2[N+](=O)[O-])SC1=S the results were TRHR agonist inactive, D1 agonist inactive, TRHR enhancer inactive, D1 antagonist -31 and D1 PAM inactive.
